As a reminder, the inhibition is the relative decrease from the control value, in per cent.

The values that follow come from PubChem BioAssay AID1779 (Sanford-Burnham Center for Chemical Genomics, 2009).

Hit rate of the full screen: of about 290,000 compounds, about 160 (0.055%) were called active. Cut-off read from the data, not from the text of the source: active = inhibition above about 50%; inactive = the rest. Only a selection was taken, and actives are over-represented in it overall.

The target in the assay is Tyrosine-protein phosphatase non-receptor type 22 (Homo sapiens) (UniProt Q9Y2R2). In words: PTPN22 lymphoid phosphatase activity blockers – biochemical, fluorescence intensity, uHTS (AID 1779).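 Note: plate controls were vehicle with enzyme for no effect and no enzyme for full effect.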 To be noted: recombinant LYP phosphatase, at 11.5 µM, stronger effect = higher value.
Tyrosine-protein phosphatase non-receptor type 22 (Homo sapiens), sequence (Q9Y2R2 whole entry, looked up): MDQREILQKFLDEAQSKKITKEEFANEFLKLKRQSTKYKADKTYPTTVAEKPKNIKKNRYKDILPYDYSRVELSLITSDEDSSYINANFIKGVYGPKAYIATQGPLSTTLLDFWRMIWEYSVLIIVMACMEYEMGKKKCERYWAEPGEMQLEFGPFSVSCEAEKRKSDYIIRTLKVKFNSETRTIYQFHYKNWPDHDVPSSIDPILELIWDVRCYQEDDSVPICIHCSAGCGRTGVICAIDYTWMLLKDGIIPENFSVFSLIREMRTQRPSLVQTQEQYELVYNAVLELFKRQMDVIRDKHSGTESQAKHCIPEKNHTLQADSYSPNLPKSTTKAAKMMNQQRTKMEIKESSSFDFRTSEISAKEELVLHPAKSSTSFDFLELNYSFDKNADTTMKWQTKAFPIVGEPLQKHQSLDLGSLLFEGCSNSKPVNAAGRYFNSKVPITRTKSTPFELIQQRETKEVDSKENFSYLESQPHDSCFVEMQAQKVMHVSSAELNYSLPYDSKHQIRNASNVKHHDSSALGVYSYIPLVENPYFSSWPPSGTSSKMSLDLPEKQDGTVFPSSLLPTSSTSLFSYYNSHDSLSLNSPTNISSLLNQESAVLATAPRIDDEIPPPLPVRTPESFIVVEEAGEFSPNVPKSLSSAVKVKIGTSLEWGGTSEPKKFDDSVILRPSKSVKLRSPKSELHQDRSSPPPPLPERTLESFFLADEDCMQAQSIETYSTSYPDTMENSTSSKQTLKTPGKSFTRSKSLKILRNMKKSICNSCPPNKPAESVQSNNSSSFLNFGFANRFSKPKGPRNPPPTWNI
Consider `O=C(CCN1C(=O)C2CC=C(Cl)CC2C1=O)NCc1ccco1` (stereo unspecified), for which the inhibition was 55.2% (active).

Consider `CCSc1nnc(NC(=O)C2CC=CCC2C(=O)O)s1` (stereo unspecified), for which the inhibition was 0.6% (inactive).

As to `COC(=O)C1CCN(c2ccc([N+](=O)[O-])cc2)CC1`, the inhibition was -2.8% (inactive).

Turning to `C=CCc1cccc2cc(C(=O)Nc3ccc(S(=O)(=O)Nc4nnc(CC)s4)cc3)c(=O)oc12`, the inhibition is 71.3% (active).

As for `Cc1occc1C(=O)NNS(=O)(=O)c1ccc(Cl)cc1`, the inhibition is 71.2% (active).

Take `CCSc1nnc(NC(=O)C2CCCCC2)s1`: the inhibition is -4.2% (inactive).

Turning to `Cc1ccc(C(=O)N/N=C\c2cccs2)cn1`, the inhibition was 1.2% (inactive).

Take `Cc1nn(Cc2ccc(Cl)cc2)c(C)c1NC(=O)CSc1n[nH]c(C)c1[N+](=O)[O-]`: the inhibition was -3.2% (inactive).

For `CCOc1ccc(Nc2nc(N)c([N+](=O)[O-])c(N3CCN(CC)CC3)n2)cc1`, the inhibition was -3.7% (inactive).

For the compound `CCCC(=O)NC(=S)Nc1ccccc1F`, the inhibition was -10.5% (inactive).

As for `COc1ccc(/C=C2\SC(N)=NC2=O)cc1Br`, the inhibition was -4.5% (inactive).

`N#C/C(=C\c1ccc(OCc2ccc(Br)cc2)cc1)C(=O)Nc1cccc(C(=O)O)c1`: the inhibition is 93.4% (active).

For `Brc1cc2c(cc1CN1CCc3ccccc3C1)OCO2`, the inhibition is -4.6% (inactive).

Take `CC(Oc1ccc([N+](=O)[O-])cc1Cl)C(=O)Nc1ccc(C(N)=O)cc1` (stereo unspecified): the inhibition was -5.5% (inactive).

Take `O=C(NCc1ccccc1)c1ccc2ccccc2n1`: the inhibition is -6.3% (inactive).

As to `NN1C(=O)/C(=C2/Sc3ccccc3N2CCCS(=O)(=O)O)SC1=S`, the inhibition was -6.6% (inactive).

As to `CC1=NNC(=O)C1CCC(=O)N/N=C(\C)c1ccccc1` (stereo unspecified), the inhibition was -4.6% (inactive).

As for `O=C(Nc1ccccc1C(=O)NCCc1ccccc1)c1ccco1`, the inhibition was -1.8% (inactive).

As to `Cc1nc(-c2ccc(S(=O)(=O)N3CCN(CCc4ccccc4)CC3)s2)cs1`, the inhibition was -0.7% (inactive).

On to `COc1ccc(COc2ccc(S(=O)(=O)N3CCCC3)cc2C(N)=O)cc1F`, for which the inhibition was -6% (inactive).

In the case of `Cc1c(N=Nc2ccc(O)cc2)c(=O)n(-c2ccccc2)n1C`, the inhibition is -2.3% (inactive).

As for `COc1ccc2[nH]c(C)c(CCNC(=S)Nc3cc(C)cc(C)c3)c2c1`, the inhibition is 2.4% (inactive).

With `Cc1ccccc1Cn1cc(NC(=O)c2cc(-c3ccco3)on2)cn1`, the inhibition was -0.1% (inactive).

Regarding `O=C(Cn1c(=O)n(-c2cccc(C(F)(F)F)c2)c(=O)c2sccc21)NCC1CCCO1` (stereo unspecified), the inhibition is -9.3% (inactive).

As for `Fc1ccccc1Cn1nnc2c(NCCc3ccccn3)ncnc21`, the inhibition was -5.2% (inactive).

`COc1ccc(N2CCN(C(=O)c3ccc(COc4ccc5c(C)cc(=O)oc5c4)cc3)CC2)cc1`: the inhibition is 2.8% (inactive).
